# Laboratory results from PubChem BioAssay (NCATS).
# Results filed as inconclusive are left out. Activity calls are given as the source filed them. The call rests on the fitted dose curve; in most records, active means well fitted cell-killing curve with a large enough effect; inconclusive means small, poorly fitted or top-dose-only effect, or effect the other way; inactive means flat fitted curve, though single readings scatter.
# System: Tov-21-G
# Test: Primary qHTS to identify gynecologic anti-cancer compounds using libraries of approved drugs and bioactive compounds (AID 1345084); further: nearly all actives have a fitted effect of over 55% in size
# Details: Gynecologic cancer cell panel viability, ATPlite luminescence, 48 h; series mostly up to 57.5 µM; activity change, negative = cytotoxicity: at the top concentration
# In short: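 In this quantitative HTS, cell killing is estimated from loss of ATP-dependent luciferase light. Cells see five compound concentrations over a 48 h exposure.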
# On the % scale 0 is the no-effect control and ±100 the full control effect; potency means the concentration at half of the fitted maximal effect.
Compound,"activity change, negative = cytotoxicity",Potency
CC12CCC(OC3OC(CO)C(O)C(OC4OC(CO)C(O)C(O)C4O)C3O)CC1CCC1C2CCC2(C)/C(=C3/COC(=O)C3)CCC12O (centres undefined),3.98% [at 25.3 µM] (inactive),
CC[C@@H](O)C[C@@H]1C(C)=C[C@@H]2CCCC[C@@H]2[C@@]1(C)C(=O)O,0.195% (inactive),
CNC(=O)c1cccc(-c2ccc3c(N4CCOC[C@@H]4C)nc(N4CCOC[C@@H]4C)nc3n2)c1,,1.41 µM (active)
C/C=C/C=C/C(=O)N1CC[C@]23c4ccccc4N[C@H]4N(C)c5cccc6c5[C@@]42CCN([C@H]6C2OC2(C)C)[C@H]13 (some centres undefined),-0.657% [at 25.3 µM] (inactive),
CC1(C)CC[C@]2(C(=O)OC3OC(CO)C(O)C(O)C3O)CC[C@]3(C)C(=CCC4[C@@]5(C)CC[C@H](OC6OC(C(=O)O)C(O)C(OC7OC(CO)C(O)C(O)C7O)C6O)C(C)(C)C5CC[C@]43C)C2C1 (some centres undefined),-2.48% [at 11.6 µM] (inactive),
O=C(O)CC(=O)OC[C@H]1O[C@@H](Oc2ccc3c(c2)OC[C@H]2c4cc5c(cc4O[C@@H]32)OCO5)[C@H](O)[C@@H](O)[C@@H]1O,-3.74% [at 25.3 µM] (inactive),
Cc1ccc(C)c(OCCn2cc(C(=O)O)c3ccccc32)c1,-0.595% (inactive),
COc1ccc(C[C@H](N)C(=O)N[C@@H]2[C@H](O)[C@H](n3cnc4c(N(C)C)ncnc43)O[C@@H]2CO)cc1,,4.47 µM (active)
COc1ccc(/C=C/C(=O)O[C@@H]2[C@@H](O)[C@H](C)O[C@@H](O[C@H]3[C@@H]4C=CO[C@@H](O[C@H]5O[C@@H](CO)[C@H](O)[C@@H](O)[C@@H]5O)[C@@H]4[C@@]4(CO)O[C@@H]34)[C@@H]2OC(C)=O)cc1,11.9% [at 25.3 µM] (inactive),
CC(C)c1cc(C(=O)N2CC[C@H](NC(=O)C3CC3)C2)n[nH]1,-8.05% (inactive),
CC1CCC2(OC1)OC1CC3C4CC=C5CC(O)CC(O[C@@H]6OC[C@@H](O)[C@H](O)[C@H]6O)C5(C)C4CCC3(C)C1(O)C2C (some centres undefined),-4.03% [at 25.3 µM] (inactive),
COc1ccc(-c2ccc3c(N4CCOCC4)nc(N4CC(C)OC(C)C4)nc3n2)cc1CO (centres undefined),,1.26 µM (active)
CC1=CC(=O)C(=C(C)C)CC2C1CCC2(C)O (centres undefined),1.56% (inactive),
CC(C)(C)c1ccc(S(=O)(=O)NCc2ccc(C(=O)Nc3cccnc3)cc2)cc1,,1.78 µM (active)
COc1ccc(-c2c(-c3cc(C(=O)O)ccn3)ncn2C)cc1,3.89% (inactive),
O=C(O)c1cc(-c2c(-c3ccccc3)nn3ccccc23)n[nH]c1=O,16.5% (inactive),
CC(C)(C)NCCCNC(=O)c1cccc(Br)c1,-4.04% (inactive),
c1ccc(-c2csc(N3CCOCC3)n2)cc1,-13.7% (inactive),
O=C1CCC(=O)N(O)CCCCCNC(=O)CCC(=O)N(O)CCOCCNC(=O)CCC(=O)N(O)CCCCCN1,-0.63% [at 25.3 µM] (inactive),
C=C1CC[C@H]2[C@@](C)(CCC(O)[C@@]2(C)CO)[C@@H]1CCC1=CCOC1=O (some centres undefined),-0.226% [at 38.5 µM] (inactive),

Compound,"activity change, negative = cytotoxicity",Potency
CC1(C)CCC[C@]2(C)[C@H]3CC(=O)O[C@]3(C)CC[C@@H]12,0.246% (inactive),
O=C(O)c1cc2cccc([N+](=O)[O-])c2[nH]1,-3.77% (inactive),
Nc1ccccc1N,,12.6 µM (active)
CC1(C)CC[C@]2(C(=O)O[C@@H]3O[C@H](CO)[C@@H](O)[C@H](O)[C@H]3O)CC[C@]3(C)C(=CCC4[C@@]5(C)C[C@@H](O)[C@H](O)C(C)(C)C5[C@H](O)C[C@]43C)[C@@H]2[C@@H]1O (some centres undefined),-2.07% [at 25.3 µM] (inactive),
CN1CCN(Cc2ccc(-c3cnc4[nH]cc(-c5ccc6[nH]ccc6c5)c4c3)cc2)CC1,,20 µM (active)
Nc1nccn2c(C3CCC(C(=O)O)CC3)nc(-c3cc4cccc(Cl)c4[nH]3)c12 (centres undefined),,4.47 µM (active)
COc1ccc(-n2[nH]c(=O)c3[nH]c4cc(Cl)ccc4c(=O)c3c2=O)c(C)c1,-18.9% (inactive),
CC1(C)CCCC2(C)C(C(=O)O)=CCC12 (centres undefined),-6.65% (inactive),
C=C(C)C1CCC(C)C12CC(O)C1(C)OC1C2OC(=O)C(N)CCC(=O)O (centres undefined),0.0836% [at 38.5 µM] (inactive),
CC1CCC2(C(=O)O)CCC3(C)C(=CCC4C5(C)CCC(O)C(C)(CO)C5CCC43C)C2C1(C)O (centres undefined),-5.04% [at 25.3 µM] (inactive),
COc1cc([C@H]2c3cc(O)c(OC)cc3C[C@@H](CO[C@@H]3O[C@H](CO)[C@@H](O)[C@H](O)[C@H]3O)[C@@H]2CO)ccc1O,16.9% [at 25.3 µM] (inactive),
O=C(O)/C=C/c1ccc(-c2ccc(O)c(C34CC5CC(CC(C5)C3)C4)c2)cc1,,0.794 µM (active)
COc1cc(O)cc(C)c1C(=O)OC1C(CO)OC(OC2C(O)C(O)C(O)C(O)C2O)C(O)C1O (centres undefined),8.3% [at 25.3 µM] (inactive),
CCOCc1cc(OC)c(-c2ccc(C[C@H](NC(=O)c3c(F)cccc3F)C(=O)O)cc2)c(OC)c1,-8.51% (inactive),
Nc1ccc(/C=C/C(=O)NCc2cc3cc(-c4ccc(C(=O)N5CCC(F)(F)CC5)cc4)cc(-c4ccc(F)cc4)c3o2)cn1,,3.16 µM (active)
c1ccc(-c2ncc(CN3CCN(c4ncccn4)CC3)[nH]2)cc1,4.79% (inactive),
COC(=O)C1=CO[C@@H](O[C@@H]2O[C@H](CO)[C@@H](O)[C@H](O)[C@H]2O)[C@@H]2C(CO)=CC[C@]12O,-1.81% [at 25.3 µM] (inactive),
CC(C)CCC1(O)C(=O)C(C)(C)C(O[C@@H]2O[C@H](CO)[C@@H](O)[C@H](O)[C@H]2O)C(C)(C)C1O (some centres undefined),5% [at 25.3 µM] (inactive),
CCOCCn1nc(CC)c2nc(N3CCC(C(=O)O)CC3)nc(Nc3cc(C)ccn3)c21,-0.997% (inactive),
